Compound activity (PubChem BioAssay)
LmPK inhibitor – LmPK (Leishmania mexicana) enzyme inhibition | Q27686 | purified LmPK, Kinase-Glo ATP luminescence, 1 h | Potency, µM (top dose mostly 57.5 µM), without a hit: at the highest dose activity change, negative = inhibition, most hits filed as inhibitors | 290,000 compounds, 0.37% hits; note: potency is the fitted concentration of half-maximal effect; % is set by controls: 0 for no effect and ±100 for the full control effect
Target sequence (Q27686 whole entry, looked up): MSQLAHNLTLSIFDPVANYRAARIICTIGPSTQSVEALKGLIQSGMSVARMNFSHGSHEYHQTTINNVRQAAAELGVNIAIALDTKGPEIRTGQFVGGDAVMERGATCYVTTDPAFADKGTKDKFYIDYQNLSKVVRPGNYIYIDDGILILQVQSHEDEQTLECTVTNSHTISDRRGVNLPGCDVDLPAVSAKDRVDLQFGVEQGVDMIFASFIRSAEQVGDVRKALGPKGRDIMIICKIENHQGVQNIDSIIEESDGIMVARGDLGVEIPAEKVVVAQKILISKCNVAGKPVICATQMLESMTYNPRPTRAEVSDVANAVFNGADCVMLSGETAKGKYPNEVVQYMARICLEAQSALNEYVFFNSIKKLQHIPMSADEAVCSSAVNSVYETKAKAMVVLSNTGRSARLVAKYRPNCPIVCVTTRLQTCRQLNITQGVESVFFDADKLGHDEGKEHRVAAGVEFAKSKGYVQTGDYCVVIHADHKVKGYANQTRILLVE
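Purified LmPK (0.1 nM) converted ADP (0.1 mM) to ATP with PEP (0.5 mM) in imidazole buffer pH 7.2 with KCl and MgCl2, 1 h at room temperature. ATP was read by Kinase-Glo luminescence; data normalized to uninhibited and no-enzyme controls.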
Giardia FBPA inh-1 – blocks Giardia fructose-bisphosphate aldolase activity; A8B2U2; purified Giardia FBPA; Potency, µM (series often up to 59.6 µM), for inactives: at the highest dose activity, negative = inhibition, hits mostly inhibitors; 290,000 compounds, 0.71% hits; AID 2451; note: potency is the fitted concentration of half-maximal effect; % is set by controls: 0 for no effect and ±100 for the full control effect; nearly all actives have a fitted effect of over 55% in size
Target sequence (A8B2U2 whole entry, looked up): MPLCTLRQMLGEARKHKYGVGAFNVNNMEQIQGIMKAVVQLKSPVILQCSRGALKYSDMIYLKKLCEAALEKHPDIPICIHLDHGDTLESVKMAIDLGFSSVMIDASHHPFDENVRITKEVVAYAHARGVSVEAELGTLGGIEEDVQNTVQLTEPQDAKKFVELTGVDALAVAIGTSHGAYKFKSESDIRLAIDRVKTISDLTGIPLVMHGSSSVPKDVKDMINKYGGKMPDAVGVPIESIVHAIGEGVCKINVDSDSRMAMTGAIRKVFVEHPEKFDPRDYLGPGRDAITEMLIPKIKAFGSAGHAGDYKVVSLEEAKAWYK
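Giardia FBPA (40 nM reagent) was preincubated 10 min at RT with compound (up to 57.5 uM final), then substrate plus GAPDH/TPI/NAD/arsenate coupling system with diaphorase/resazurin was added; resorufin fluorescence (525/598 nm) was read after 20 min.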
CHX counter – counter-screen hit for Shiga toxin inhibitors, cycloheximide. cell reporter, cycloheximide protein synthesis inhibition counterscreen. max response, %. 300,000 compounds, 12% hits. AID 2314; in the data active = max response mostly above about 13%, no sharp cut-off; inactive = mostly below about 14%; note: read at 38.3 µM for the half of the compounds with a filed dose; 0% is about no effect
RE007 growth inh – less growth of the S. pombe RE007 Vpr strain; S. pombe RE007 Vpr strain, BacTiter-Glo ATP luminescence, 24 h; Potency, µM (doses to about 92.2 µM), inactives show at the top dose activity change, negative = less growth, usual class: inhibitors; 360,000 compounds, 0.21% hits; active = well fitted falling curve with a large enough effect; inconclusive = small, poorly fitted or top-dose-only effect; inactive = no such curve, though single readings can be large or run the other way; note: potency is the fitted concentration of half-maximal effect; % is set by controls: 0 for no effect and ±100 for the full control effect; nearly all actives have a fitted effect of over 50% in size
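Fission yeast strain RE007, carrying one chromosomally integrated HIV-1 vpr copy, was seeded at OD 0.01 in PMG+AL medium with 23 nL pinned compound. After 24 h at 30 °C and 99% humidity, viability was read by BacTiter-Glo luminescence.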
Tb PYK inh – inhibitors of Trypanosoma brucei pyruvate kinase; Q57TT1; TbPYK enzyme, Kinase-Glo Plus ATP luminescence, 45 min; Potency, µM (highest dose often 76.8 µM), without a hit: top-dose activity, negative = inhibition, usual class: inhibitors; 410,000 compounds, 0.12% hits; AID 624173; note: potency is the fitted concentration of half-maximal effect; % is set by controls: 0 for no effect and ±100 for the full control effect; nearly all actives have a fitted effect of over 50% in size
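Luminescent Kinase-Glo Plus end-point after 45 min room-temperature reaction of T. brucei pyruvate kinase started with 130 uM ADP (final). Buffer TEA 50 mM pH 7.2 with KCl, MgCl2, BSA, Tween-20; titration-based qHTS with fitted concentration-effect curves.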
Shiga inhibitor – blocks Shiga toxin action in Vero cells | Vero cells, Shiga toxin protein synthesis inhibition reporter | inhibition, % at 38.7 µM | 290,000 compounds, 9.2% hits | AID 2315; in the data active = inhibition mostly above about 28%, no sharp cut-off; inactive = mostly below about 43%; note: 0% is about no effect
Giardia growth – inhibitors of Giardia lamblia growth | shares compounds with Giardia FBPA inh-1 | 1,500 compounds, 5% hits | Giardia lamblia trophozoite growth inhibition | Potency, µM (highest dose often 57.5 µM), for the others: at the highest dose activity change, negative = inhibition, hits mostly inhibitors;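 note: potency is the fitted concentration of half-maximal effect; trophozoites exposed to compound for 48 h at 37 °C; % is set by controls: 0 for no effect and ±100 for the full control effect; nearly all actives have a fitted effect of over 70% in size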
Mammalian tox – mammalian cytotoxicity of Giardia aldolase inhibitor hits; 1,500 compounds, 4% hits; shares compounds with Giardia FBPA inh-1; mammalian cell viability counter-screen, qHTS; AID 2786; Potency, µM (highest dose often 57.5 µM), for inactives: top-dose viability change, negative = toxicity, usual class: inhibitors;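 note: Chinese hamster ovary cells used as mammalian cytotoxicity surrogate; viability measured as cellular ATP by luminescence; potency is the fitted concentration of half-maximal effect; compound exposure lasted 48 h before reading; % is set by controls: 0 for no effect and ±100 for the full control effect; nearly all actives have a fitted effect of over 60% in size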
Giardia FBPA inh-2 – confirmation of Giardia fructose-bisphosphate aldolase inhibitors; 1,500 compounds, 5% hits; Potency, µM (titrated, usually from 57.5 µM), without a hit: top-dose activity change, negative = inhibition, hits mostly inhibitors; purified Giardia aldolase enzyme activity, qHTS; AID 2787; shares compounds with Giardia FBPA inh-1; note: potency is the fitted concentration of half-maximal effect; % is set by controls: 0 for no effect and ±100 for the full control effect; nearly all actives have a fitted effect of over 45% in size
Rabbit aldolase – rabbit FBP aldolase inhibition by Giardia aldolase hits; 1,500 compounds, 4% hits; shares compounds with Giardia FBPA inh-1; Potency, µM (titrated, usually from 57.5 µM), inactives show at the top dose activity, negative = inhibition, hits mostly inhibitors; Rabbit muscle FBPA enzyme inhibition, selectivity counter-screen; note: potency is the fitted concentration of half-maximal effect; % is set by controls: 0 for no effect and ±100 for the full control effect; nearly all actives have a fitted effect of over 60% in size
GAPDH counter – GAPDH inhibition flagged for Giardia aldolase hits | AID 2795 | shares compounds with Giardia FBPA inh-1 | 1,500 compounds, 6% hits | Potency, µM (titrated, usually from 57.5 µM), for the others: at the top dose activity change, negative = inhibition, most hits filed as inhibitors | GAPDH coupling enzyme counterscreen, biochemical, qHTS; note: potency is the fitted concentration of half-maximal effect; % is set by controls: 0 for no effect and ±100 for the full control effect; nearly all actives have a fitted effect of over 55% in size
Starred values were filed as active, the others as inactive; ? = inconclusive; . = not tested or not shown; [ ] = dose if it differs, or a comment. Many of the other results were omitted from the sample, so hits are more common in it than they were. Unless noted, calls come from the whole dose curve; as a rule, active = well fitted curve in the direction sought with a large enough effect; inconclusive = small, poorly fitted or top-dose-only effect, or another doubt; inactive = no such curve, though single readings can be large; an effect the other way counts as inactive or inconclusive.

SMILES	LmPK inhibitor	Giardia FBPA inh-1	CHX counter	RE007 growth inh	Tb PYK inh	Shiga inhibitor	Giardia growth	Mammalian tox	Giardia FBPA inh-2	Rabbit aldolase	GAPDH counter
N#Cc1c(NC(=O)CCC(=O)O)sc2c1CCCCC2	11%	16µM*	-1	0%	35µM*	-25	-6%	10%	-18%	-2%	-9%
O=C(COC(=O)/C=C/c1ccc2c(c1)OCO2)Nc1ccc(S(=O)(=O)N2CCCC2)cc1	2%	3%	-2	-11%	5%	14	.	.	.	.	.
O=[N+]([O-])c1ccc(O)c(/C=N/Nc2ccccn2)c1	9%	5µM*	22*	?	-4%	29	?	20µM*	?	4%	-28%
CSc1nccn1C(=O)c1ccccc1[N+](=O)[O-]	4%	28µM*	-1	-3%	-13%	17	11%[10.4 µM]	9%	-14%	-11%	-10%
O=c1cc(-c2ccc(O)cc2)oc2c(O)c(O)c(O)c(O)c12	-16%	6.3µM*	-1	5%	-28%	2	-8%[38.3 µM]	-10%	21µM*	18µM*	?
c1ccc(-c2cccc(-c3ccccn3)n2)nc1	-3%	7.9µM*	31*	?	0%	91*	?	1.3µM*	20%	7%	1%
CN1CCN(C(=S)NC(=O)c2ccc(Br)cc2)CC1	?	18µM*	13*	10%	-22%	36*	-6%	-3%	9%	-1%	9%
Cc1ccc(/C=N/NC(=O)C[n+]2ccccc2)s1	2%	1%	5	5%	3%	5	.	.	.	.	.
Cc1ccc(-c2nc(N3CCCC(C)C3)c3ccccc3n2)cc1 (stereo unspecified)	.	.	.	.	1%	.	.	.	.	.	.
Cc1ccc(C)c(Cn2c(=O)n(Cc3ccccc3)c(=O)c3c2c2cc(C)ccc2n3C)c1	.	.	.	.	6%	.	.	.	.	.	.
O=C1Nc2ccccc2SC1=Cc1ccccc1	.	.	.	-7%	-7%	.	.	.	.	.	.
S=c1[nH]nc(-c2ccccn2)n1/N=C/c1ccco1	13%	20µM*	-3	12%	-34%	3	7%[10.4 µM]	15%	4%	16%	5%
O=C(NNC(=O)c1ccc2c(c1)OCO2)NC12CC3CC(CC(C3)C1)C2	-1%	3%	-3	-2%	-7%	-5	.	.	.	.	.
O=C(NCC(c1ccccc1)c1ccccc1)c1nn(-c2ccccc2F)nc1CO	.	.	.	.	3%	.	.	.	.	.	.
CC(=O)Nc1cccc(-c2csc(NCc3ccccc3)n2)c1	0%	20µM*	11*	-15%	-15%	3	18%	-7%	8%	8%	5%
COc1ccccc1N1CCN(C(C)C(=O)N2CC(C)OC(C)C2)CC1 (stereo unspecified)	-14%	5.6µM*	0	10%	-1%	-3	9%[10.4 µM]	4%	-5%	-8%	5%
N=C1/C(=C/c2coc3ccccc3c2=O)C(=O)N=C2SC(c3ccco3)=NN12	7%	16µM*	7	10µM*	-6%	-3	-14%	4%	-2%	6%	11%
CCN(CC)c1ccc(C=C2C(=O)NC(=S)NC2=O)cc1	-18%	14µM*	17	8%	?	11	14µM*	0%	-10%	-1%	5%
Cc1cc(NS(=O)(=O)c2c(C(=O)N3CCOCC3)c(C)n(C)c2C)ccc1Br	6%	0%	-6	2%	-3%	-5	.	.	.	.	.
COc1ccccc1OCC(=O)NCC1CCCCC1	-1%	-6%	12	5%	4%	46	.	.	.	.	.
Cc1cc(NC(=O)C(C)C)ncc1NC(=O)c1cccc(F)c1	6%	2%	-1	-2%	4%	0	.	.	.	.	.
CC(=O)Nc1ccc(-c2ccc(NC(C)=O)c(O)c2)cc1O	-10%	-29%	18*	16%	-7%	33*	-5%[38.3 µM]	-19%	2.6µM*	-26%	?
COC(=O)COc1cccc(NC(=O)c2ccccc2)c1	-7%	0%	1	-10%	0%	-6	.	.	.	.	.
CCn1c(O)c(C#N)c(C)cc1=O	4%	13µM*	1	-3%	0%	-8	?	28%	?	?	?
COc1ccc(CN2CCN(Cc3ccco3)CC2)cc1OC	-3%	13µM*	0	-26%	0%	.	-6%[10.4 µM]	-6%	0%	8%	8%
SMILES	LmPK inhibitor	Giardia FBPA inh-1	CHX counter	RE007 growth inh	Tb PYK inh	Shiga inhibitor	Giardia growth	Mammalian tox	Giardia FBPA inh-2	Rabbit aldolase	GAPDH counter
O=S(=O)(/N=C(/NC(=S)Nc1ccccc1)c1ccccc1)c1ccc(Cl)cc1	0%	18µM*	41*	-23%	0%	101*	?	10%	4%	12%	18%
CCN(CC)CCNC(=O)CNC(=O)c1nn(-c2ccc(OC)cc2OC)c(=O)c2ccccc12	0%	0%	-3	-9%	1%	-6	.	.	.	.	.
CC1(C)CC(=O)C(/C=N/n2cnc3ccccc3c2=O)=C(O)C1	-20%	18µM*	14*	-12%	-7%	5	0%	-2%	5%	-1%	3%
COc1ccc(CNCc2cc3c(cc2[N+](=O)[O-])OCO3)cc1	1%	13µM*	13	1%	2%	8	?	-4%	-14%	-7%	1%
COc1ccc(N2CCN(CC(O)COC(c3ccc(F)cc3)c3ccc(F)cc3)CC2)cc1 (stereo unspecified)	-12%	16µM*	-3	-18%	5%	-3	4%[10.4 µM]	13%	-7%	-8%	3%
Cc1cccc(NC(=S)NC(=O)C(c2ccccc2)c2ccccc2)n1	.	.	.	12%	-13%	.	.	.	.	.	.
